Read-out in test [1]: Transforming growth factor beta 1 (TGFb1), TGFB1 (gene 7040)
Nature of the test: BSK_KF3CT_TGFb1: BioMAP Diversity Plus: KF3CT Assay for Transforming growth factor beta 1 (TGFb1) Biomarker Activity (AID 2283072). Particulars: primary human keratinocytes with fibroblasts; actives raise or lower the signal. The essentials:
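Primary human skin cells (keratinocytes, foreskin fibroblasts) were co-cultured, exposed to test chemical and sampled at 24 h. TGF-b1 levels were measured by ELISA and fitted bidirectionally relative to DMSO.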

Read-out in test [2]: C-C motif chemokine 2 (Homo sapiens) (UniProt P13500)
Nature of the test: BSK_KF3CT_MCP1: BioMAP Diversity Plus: KF3CT Assay for Monocyte Chemoattractant Protein 1 (MCP1/CCL2) Biomarker Activity (AID 2283073). Conditions: primary human keratinocytes with fibroblasts; actives raise or lower the signal. The essentials:
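Human keratinocyte plus foreskin fibroblast primary co-culture exposed to chemical for 24 h. MCP-1 levels measured by ELISA. Bidirectional curve fitting relative to DMSO negative control as baseline.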

Read-out in test [3]: Matrix Metallopeptidase 9 (MMP9), MMP9 (gene 4318)
Nature of the test: BSK_KF3CT_MMP9: BioMAP Diversity Plus: KF3CT Assay for Matrix Metallopeptidase 9 (MMP9) Biomarker Activity (AID 2283074). Conditions: primary human keratinocytes with fibroblasts; actives raise or lower the signal. The essentials: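 Keratinocyte plus foreskin fibroblast human primary skin co-culture was dosed with chemical and MMP-9 was quantified by ELISA 24 h later. Bidirectional curve fitting used DMSO as negative control and activity baseline.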

Read-out in test [4]: urokinase plasminogen activator (uPA), PLAU (gene 5328)
Nature of the test: BSK_KF3CT_uPA: BioMAP Diversity Plus: KF3CT Assay for urokinase plasminogen activator (uPA) Biomarker Activity (AID 2283075). Particulars: primary human keratinocytes with fibroblasts; actives raise or lower the signal. The method in brief: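 Human keratinocyte plus foreskin fibroblast primary co-culture exposed to chemical for 24 h. uPA levels were quantified by ELISA, and activity was fitted bidirectionally against a DMSO negative-control baseline.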

Read-out in test [5]: CD40, CD40 (gene 958)
Nature of the test: BSK_LPS_CD40: BioMAP Diversity Plus: LPS Assay for CD40 Biomarker Activity (AID 2283076). Particulars: primary human HUVEC with PBMC; actives raise or lower the signal. The essentials: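 Primary human umbilical vein endothelial cells co-cultured with peripheral blood mononuclear cells, LPS-stimulated, were dosed with chemical and read 24 h later. CD40 levels were measured by ELISA and fitted bidirectionally against DMSO as negative control and baseline.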

Read-out in test [6]: E-selectin (Homo sapiens) (UniProt P16581)
Nature of the test: BSK_LPS_Eselectin: BioMAP Diversity Plus: LPS Assay for Eselectin Biomarker Activity (AID 2283077). Conditions: primary human HUVEC with PBMC; actives raise or lower the signal. The method in brief: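 Human umbilical vein endothelial cells co-cultured with peripheral blood mononuclear cells under LPS stimulation; E-selectin measured by ELISA 24 h after chemical dosing. Activity fitted bidirectionally against DMSO as negative control and baseline.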

Read-out in test [7]: Interleukin-8 (IL8), CXCL8 (gene 3576)
Nature of the test: BSK_LPS_IL8: BioMAP Diversity Plus: LPS Assay for Interleukin-8 (IL8) Biomarker Activity (AID 2283078). Conditions: primary human HUVEC with PBMC; actives raise or lower the signal. The method in brief: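 Human umbilical vein endothelial cells co-cultured with PBMC were stimulated with LPS; IL-8 levels were measured by ELISA 24 h after chemical dosing. Activity was fitted bidirectionally against DMSO as negative control and baseline.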

Test [8] in a line: BSK_LPS_SRB: Viability Assessment in the BioMAP Diversity Plus: LPS Assay (AID 2283079).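 Note: total protein by sulforhodamine B absorbance as a cytotoxicity measure; measured one day after compound addition; fitted in both directions against DMSO so loss or gain of signal counts.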 Conditions: primary human HUVEC with PBMC. The essentials:
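Human umbilical vein endothelial cells co-cultured with PBMC (LPS system) were dosed for 24 h. Total protein was stained with 0.1% sulforhodamine B after 10% TCA fixation, read at 560 nm, and fitted bidirectionally against DMSO baseline.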

Read-out in test [9]: Interleukin-1 alpha (IL1a), IL1A (gene 3552)
Nature of the test: BSK_LPS_IL1a: BioMAP Diversity Plus: LPS Assay for Interleukin-1 alpha (IL1a) Biomarker Activity (AID 2283080). Particulars: primary human HUVEC with PBMC; actives raise or lower the signal. The method in brief:
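Human umbilical vein endothelial cells co-cultured with peripheral blood mononuclear cells were LPS-stimulated and exposed to test chemicals for 24 h. IL-1 alpha was quantified by ELISA, with bidirectional curve fitting against DMSO as the negative control and baseline.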

Read-out in test [10]: Monocyte Chemoattractant Protein-1 (MCP1), CCL2 (gene 6347)
Nature of the test: BSK_LPS_MCP1: BioMAP Diversity Plus: LPS Assay for Monocyte Chemoattractant Protein-1 (MCP1) Biomarker Activity (AID 2283081). Conditions: primary human HUVEC with PBMC; actives raise or lower the signal. The essentials:
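HUVEC plus PBMC co-culture (human primary cells, LPS system) exposed to test chemical for 24 h; MCP-1 measured by ELISA. Bidirectional curve fitting against DMSO baseline; parallel SRB total-protein staining flags overt cytotoxicity.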

Test [11] can be described thus: BSK_LPS_PGE2: BioMAP Diversity Plus: LPS Assay for Prostaglandin E2 (PGE2) Biomarker Activity (AID 2283082). Conditions: primary human HUVEC with PBMC; actives raise or lower the signal. The essentials: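 LPS-activated HUVEC/PBMC co-culture; cmpd dosed, 24 h; PGE2 by ELISA; bidirectional fit vs DMSO; SRB (0.1%, TCA-fixed, 560 nm) in parallel plates for overt cytotox.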

Read-out in test [12]: Macrophage colony-stimulating factor (MCSF), CSF1 (gene 1435)
Nature of the test: BSK_LPS_MCSF: BioMAP Diversity Plus: LPS Assay for Macrophage colony-stimulating factor (MCSF) Biomarker Activity (AID 2283083). Particulars: primary human HUVEC with PBMC; actives raise or lower the signal. The method in brief: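 Human umbilical vein endothelial cells co-cultured with peripheral blood mononuclear cells were exposed to compound for 24 h. M-CSF levels were measured by ELISA, and bidirectional curve fitting used DMSO as the negative control and baseline.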

Read-out in test [13]: Tissue Factor, F3 (gene 2152)
Nature of the test: BSK_LPS_TissueFactor: BioMAP Diversity Plus: LPS Assay for Tissue Factor Biomarker Activity (AID 2283084). Particulars: primary human HUVEC with PBMC; actives raise or lower the signal. The method in brief:
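Human umbilical vein endothelial cells co-cultured with peripheral blood mononuclear cells were dosed and stimulated with LPS. Cell-surface CD142 was quantified by ELISA at 24 h. Activity was fitted bidirectionally against DMSO baseline.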

Read-out in test [14]: Tumor necrosis factor (Homo sapiens) (UniProt P01375)
Nature of the test: BSK_LPS_TNFa: BioMAP Diversity Plus: LPS Assay for Tumour Necrosis Factor alpha (TNFa) Biomarker Activity (AID 2283085). Conditions: primary human HUVEC with PBMC; actives raise or lower the signal. The method in brief:
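Read-out is ELISA of TNFa in primary human endothelial cell–PBMC co-cultures at 24 h after compound. Activity in either direction was fitted against DMSO.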

Read-out in test [15]: Vascular cell adhesion molecule 1 (VCAM1), VCAM1 (gene 7412)
Nature of the test: BSK_LPS_VCAM1: BioMAP Diversity Plus: LPS Assay for Vascular cell adhesion molecule 1 (VCAM1) Biomarker Activity (AID 2283086). Particulars: primary human HUVEC with PBMC; actives raise or lower the signal. The essentials:
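HUVEC + PBMC co-culture, LPS system; compound 24 h; VCAM-1 by ELISA; bidirectional fit vs DMSO control; parallel SRB (0.1%, TCA-fixed, 560 nm) for cytotoxicity.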

Read-out in test [16]: CD40, CD40 (gene 958)
Nature of the test: BSK_SAg_CD40: BioMAP Diversity Plus: SAg Assay for CD40 Biomarker Activity (AID 2283088). Conditions: primary human HUVEC with PBMC; actives raise or lower the signal. The essentials: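 Human umbilical vein endothelial cells co-cultured with PBMC; CD40 levels measured by ELISA with fluorescence read-out 24 h after chemical dosing. Gain or loss of signal fitted bidirectionally against DMSO baseline.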

Read-out in test [17]: CD69, CD69 (gene 969)
Nature of the test: BSK_SAg_CD69: BioMAP Diversity Plus: SAg Assay for CD69 Biomarker Activity (AID 2283089). Conditions: primary human HUVEC with PBMC; actives raise or lower the signal. The method in brief:
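Endothelial/PBMC co-culture; chemical added; 24 h incubation; CD69 ELISA with fluorescence detection; bidirectional fit vs DMSO.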

Read-out in test [18]: Monocyte Chemoattractant Protein-1 (MCP1), CCL2 (gene 6347)
Nature of the test: BSK_SAg_MCP1: BioMAP Diversity Plus: SAg Assay for Monocyte Chemoattractant Protein-1 (MCP1) Biomarker Activity (AID 2283090). Conditions: primary human HUVEC with PBMC; actives raise or lower the signal. The method in brief:
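MCP-1 levels in the endothelial–PBMC SAg co-culture were quantified by ELISA at 24 h post-dosing; both increases and decreases versus DMSO scored. Cytotoxicity monitored by SRB total protein in parallel cultures.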

Read-out in test [19]: E-selectin (Homo sapiens) (UniProt P16581)
Nature of the test: BSK_SAg_Eselectin: BioMAP Diversity Plus: SAg Assay for Eselectin Biomarker Activity (AID 2283091). Particulars: primary human HUVEC with PBMC; actives raise or lower the signal. The essentials: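 HUVEC co-cultured with PBMC, compound dosed then read at 24 h; E-selectin measured by ELISA. Activity fitted bidirectionally against DMSO as negative control and baseline.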

Read-out in test [20]: CD38, CD38 (gene 952)
Nature of the test: BSK_SAg_CD38: BioMAP Diversity Plus: SAg Assay for CD38 Biomarker Activity (AID 2283087). Conditions: primary human HUVEC with PBMC; actives raise or lower the signal. The method in brief: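 Human HUVEC plus PBMC co-culture stimulated with superantigen; CD38 measured by ELISA 24 h after chemical dosing. Fluorescence read-out, bidirectional fit against DMSO; cytotoxicity tracked in parallel by SRB and Alamar Blue.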

Activity calls are given as the source filed them. Rule for the calls: active = hit-call score of the fitted dose curve at least 0.9, where 1 is the maximum; inactive = score below 0.9.

E-selectin (Homo sapiens), sequence (P16581 whole entry, looked up): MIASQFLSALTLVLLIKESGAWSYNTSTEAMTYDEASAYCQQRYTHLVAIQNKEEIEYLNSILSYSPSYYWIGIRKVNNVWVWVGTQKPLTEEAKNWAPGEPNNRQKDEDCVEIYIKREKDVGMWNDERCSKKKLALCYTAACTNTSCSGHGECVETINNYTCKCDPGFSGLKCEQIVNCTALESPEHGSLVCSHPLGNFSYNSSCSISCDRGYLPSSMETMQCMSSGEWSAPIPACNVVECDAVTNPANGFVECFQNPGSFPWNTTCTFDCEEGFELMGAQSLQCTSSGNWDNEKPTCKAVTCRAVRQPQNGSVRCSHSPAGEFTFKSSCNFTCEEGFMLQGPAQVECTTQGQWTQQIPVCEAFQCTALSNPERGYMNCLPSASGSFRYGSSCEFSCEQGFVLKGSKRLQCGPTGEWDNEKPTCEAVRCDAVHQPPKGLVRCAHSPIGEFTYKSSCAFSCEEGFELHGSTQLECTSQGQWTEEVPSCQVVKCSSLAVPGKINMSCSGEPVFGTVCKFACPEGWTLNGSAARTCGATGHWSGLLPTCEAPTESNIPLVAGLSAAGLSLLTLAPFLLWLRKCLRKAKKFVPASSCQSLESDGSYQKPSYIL
Tumor necrosis factor (Homo sapiens), sequence (P01375 whole entry, looked up): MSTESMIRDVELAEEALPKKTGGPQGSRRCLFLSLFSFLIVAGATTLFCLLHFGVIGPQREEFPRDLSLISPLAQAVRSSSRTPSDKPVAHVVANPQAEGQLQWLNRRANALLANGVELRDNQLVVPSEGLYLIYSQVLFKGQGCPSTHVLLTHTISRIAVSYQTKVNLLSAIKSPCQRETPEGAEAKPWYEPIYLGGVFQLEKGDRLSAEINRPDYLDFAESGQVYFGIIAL

In the case of `CCCCCCCCOc1ccc(C(=O)c2ccccc2)c(O)c1`, the outcome in [1], in test [2], in test [3], in test [4], in test [6] and in test [7] was inactive. The result in test [8], in test [9], in test [10], in test [11], in test [12] and in [14] was inactive. The outcome in [15], in test [17], in test [18] and in test [19] was inactive. Besides, the AC50 (usually the concentration giving half of the maximal activity seen) in [5] was 25.3 µM (active); in test [13] it was 12.6 µM (active); in [16], 30.3 µM (active).
As to `CCN(Cc1cccc(S(=O)(=O)O)c1)c1ccc(C(=C2C=CC(=[N+](CC)Cc3cccc(S(=O)(=O)O)c3)C=C2)c2ccccc2S(=O)(=O)[O-])cc1`, the outcome in test [1], in test [2], in test [3], in [4], in [6] and in test [7] was inactive. In addition, the result in test [8], in [9], in [10], in test [11], in [12] and in test [13] was inactive. Also, the outcome in test [14], in test [15], in test [20], in test [16], in test [17] and in test [18] was inactive. Besides, in test [19], the outcome was inactive.
`Cc1occc1C(=O)Nc1ccc(C(=O)N2CCC(F)(F)/C(=C\C(=O)N3CCC(N4CCCCC4)CC3)c3ccccc32)cc1`: the result in test [1], in test [2], in test [3], in test [4], in test [5] and in test [6] was inactive. Further, the result in [7], in test [9], in test [10], in [11], in test [12] and in [13] was inactive. Besides, the outcome in test [14], in [15], in test [20], in test [16], in test [17] and in test [18] was inactive. The outcome in test [19] was inactive.

(Values after PubChem BioAssay (EPA / NIEHS).)
